# Source: PubChem
# Shown is part of a subset that was picked to be rich in hits.
# GIRK2 act – Activators of human GIRK2-containing channels; activation (% efficacy), % for hits at 37.5 µM; HEK293 GIRK2/NPY4 cells, thallium flux fluorescence; P48051; 34,000 tested, under 10 active;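 active means primary screen hit, no activity in plain HEK293 cells, and in GIRK2-only cells above 5% efficacy rising with concentration; inactive means the rest, including fluorescent compounds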;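 further: efficacy is normalized control-subtracted fluorescence 15 s after thallium addition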
# Target sequence (P48051 whole entry, looked up): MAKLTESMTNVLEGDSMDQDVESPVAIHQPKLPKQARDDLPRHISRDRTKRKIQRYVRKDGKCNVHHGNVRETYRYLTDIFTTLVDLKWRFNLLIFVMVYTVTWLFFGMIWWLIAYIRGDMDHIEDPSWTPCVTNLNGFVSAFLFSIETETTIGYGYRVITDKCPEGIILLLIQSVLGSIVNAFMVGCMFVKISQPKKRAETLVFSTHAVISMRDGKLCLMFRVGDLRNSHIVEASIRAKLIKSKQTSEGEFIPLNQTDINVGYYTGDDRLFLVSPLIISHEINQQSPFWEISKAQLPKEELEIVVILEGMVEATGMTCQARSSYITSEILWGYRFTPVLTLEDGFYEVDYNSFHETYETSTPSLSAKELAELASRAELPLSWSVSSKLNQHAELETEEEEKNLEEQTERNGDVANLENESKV
# AMPAR-TARP mod – modulates AMPAR-stargazin complexes; O88602+P19491; HEK293 GluA2+stargazin, membrane potential dye (FDSS), glutamate EC50; hits were called plate by plate, in both directions; calls only at 30 µM; 40,000 compounds, 3.5% hits;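 active means any of four per-well response measures lying three or more SD from its plate-wide compound average, in either direction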
# Active calls of the source: *; i = inactive; / = no result shown; + = active, no number; ! = not confirmed by another sample.
SMILES,GIRK2 act,AMPAR-TARP mod
CCOC(=O)CN1C(=O)CN(C(=O)c2ccccc2)C1=S,/,+
O=C(NCC1(O)CCc2ccccc21)Nc1cccc(C(F)(F)F)c1 (configuration not stated),i,+
CCOC(=O)N1CCN(C(=O)c2nn(-c3ccc(F)cc3)cc2OCC)CC1,i,i
CCOc1cccc2sc(NC(=O)c3ccnn3C)nc12,/,i
CCCNC(=O)CCCCn1c(=O)c2ccccc2n(CC(=O)Nc2ccc(OC)c(OC)c2)c1=O,/,i
COCCNC(=O)Cc1csc(Nc2ccccc2)n1,i,i
Cc1cccc(-n2ncc3c(=O)n(CC(=O)N4CCc5ccccc54)cnc32)c1C,/,i
COc1coc(C(=O)Nc2nc3ccc([N+](=O)[O-])cc3s2)cc1=O,i,+
COCCN1CCC(CNC(=O)C(=O)Nc2cc(C)ccc2OC)CC1,i,i
COc1ccc(C)cc1-n1c(C)cn2c3c(=O)n(CC(N)=O)c(=O)n(C)c3nc12,/,i
Cc1ccc(NC(=O)CSc2ncc(S(=O)(=O)c3ccc(Cl)s3)c(N)n2)cc1F,i,i
O=C(NCC1CCN(Cc2ccccc2)CC1)C(=O)Nc1ccc2c(c1)OCCO2,i,i
Cn1cccc(C(=O)NCC(O)c2ccc(C(F)(F)F)cc2)c1=O (configuration not stated),i,/
O=S(=O)(c1ccc(OC(F)(F)F)cc1)N1CCC(c2cccs2)CC1,i,i
COc1ccc(NC(=O)NCC(O)Cc2ccccc2)cc1OC (configuration not stated),i,i
O=S(=O)(NCC1CCN(C2CCCC2)CC1)c1ccc2c(c1)CCCC2,i,+
CCOc1cc(C)c(Cl)cc1S(=O)(=O)N1CCCCC1CC (configuration not stated),/,+
COc1ccccc1C(=O)Nc1sc(SCC(N)=O)nc1-c1ccccc1,i,+
Cn1nccc1C(=O)N1CCN(c2nc3ccc(Cl)cc3s2)CC1,i,/
O=C(Nc1cccc(Br)c1)C1COCC(=O)N1Cc1ccccc1 (configuration not stated),i,i
COc1cccc(-n2c(=O)[nH]c3c(C(N)=O)nc(-c4cccc(O)c4)nc32)c1,i,i
CC1CCN(CC(O)COCCOc2ccc(C(C)C)cc2)CC1 (configuration not stated),i,/
O=C(CCCn1nc(-c2ccccc2)ccc1=O)Nc1ccc2c(c1)OCCO2,i,/
CCOc1cccc2sc(N(Cc3ccco3)C(=O)CCCS(=O)(=O)c3ccccc3)nc12,/,i
CCn1c(SCc2nc(-c3ccc(OC)c(OC)c3)no2)nc2ccccc2c1=O,/,+
SMILES,GIRK2 act,AMPAR-TARP mod
Cc1nc2c(c(=O)c3ccccc3n2C)c(=O)n1C1CCCCCC1,/,+
COc1ccc(-c2ccc(C)c(NC(=O)Cc3ccc(OC)c(OC)c3)c2)nn1,i,i
O=C(C1CCCCC1)N1CCN(c2ccc(-c3ccncc3)nn2)CC1,i,i
O=C1/C(=C/c2cccs2)Oc2cc(O)ccc21,/,+
Cc1nn(-c2ccc(F)cc2)c2ncc(C(=O)NCCCn3ccnc3)c(Cl)c12,/,+
O=C(NCCC(O)c1cccs1)c1ccc2c(c1)OCO2 (configuration not stated),i,i
O=S(=O)(NCC#CCN1CCc2ccccc2C1)c1ccc2ccccc2c1,i,i
CC(C)(C)n1ncc2c(=O)n(NC(=O)C(c3ccccc3)c3ccccc3)cnc21,i,i
CSc1cccc(NC(=O)c2n[nH]c3ccccc23)c1,i,i
CCOc1ccc2nc(N(Cc3ccncc3)C(=O)/C=C/c3cccc([N+](=O)[O-])c3)sc2c1,i,i
O=C(Nc1ccc2c(c1)CN(S(=O)(=O)c1ccccc1)CC2)c1cnccn1,i,+
O=C1c2cc(NS(=O)(=O)c3cccnc3)ccc2OCCC2CCCCN12 (configuration not stated),i,i
CN(C)CCN(C(=O)CCCS(=O)(=O)c1ccc(F)cc1)c1nc2ccccc2s1,/,i
COc1ccccc1Cc1noc(C2CN(C(=O)CCc3c(C)noc3C)C2)n1,i,/
COc1ccc(C(=O)Nc2sc3c(c2-c2nc4ccccc4s2)CCN(C)C3)c(OC)c1,/,i
Cc1ccc(S(=O)(=O)c2cnc(SCC(=O)Nc3ccc(Br)cc3)[nH]c2=O)cc1,i,i
CC(C)Cc1cnc2c(c1SCC(=O)NC1CCCC1)c(=O)n(C)c(=O)n2C,/,+
Cc1cc(Nc2ccc(Cl)cc2)nc(-n2cc([N+](=O)[O-])cn2)n1,i,+
CC(O)CNC(=O)c1cc2c(=O)n(C)c(=O)n(C)c2s1 (configuration not stated),i,i
O=C(Cn1c2c(c3ccccc31)CCC2)NCC1CCS(=O)(=O)C1 (configuration not stated),i,+
COc1ccc(CCNC(=O)Cn2ncn3nc4c(c3c2=O)CCCC4)cc1OC,i,/
COC(=O)N1CCC(CNC(=O)c2ccccn2)CC1,i,i
Cc1ccc(Cn2c(=O)c3c(nc4oc(-c5ccc(F)cc5)cn43)n(C)c2=O)cc1,i,+
CS(=O)(=O)c1ccc2nc(NC(=O)c3ccc(=O)n(Cc4ccc(Cl)cc4)c3)sc2c1,i,+
COc1cc(C(=O)Nc2c(C(C)C)cccc2C(C)C)cc(OC)c1OC,i,+
SMILES,GIRK2 act,AMPAR-TARP mod
Cc1cc(C(=O)NCC2COC3(CCCCC3)O2)c(C)o1 (configuration not stated),i,/
CCN(CC)C(=O)C(=O)Nc1ccc(OC)c(OC)c1,/,i
O=C(NCC1(O)CCOCC1)Oc1ccccc1,i,/
Cc1cccc(S(=O)(=O)Nc2ccc3c(c2)N(S(C)(=O)=O)CCC3)c1,/,i
CCCCOc1cccc(C(=O)Nc2nnc(-c3cc(C)n(C)n3)o2)c1,i,i
COc1ccc(Nc2cc(C)nc(N3CCN(C(=O)C4CCCC4)CC3)n2)cc1,i,+
O=C(NCC1CCN(c2ccccn2)CC1)Nc1cccc(C(F)(F)F)c1,/,i
COc1ccc(F)cc1S(=O)(=O)NCC(O)c1ccc(C(F)(F)F)cc1 (configuration not stated),i,i
CCOC(=O)c1ccccc1NC(=O)CN1CCCN(Cc2cc(C)ccc2C)S1(=O)=O,i,+
Cc1oc(-c2ccc(Cl)cc2[N+](=O)[O-])cc1C(=O)O,i,i
NC(=O)CSc1nc(-c2ccccc2)c(NC(=O)c2cccc(Cl)c2)s1,i,+
Cc1cc(NC(=O)c2c(F)cccc2F)n(-c2nc3c(cnn3-c3ccc(C)c(C)c3)c(=O)[nH]2)n1,i,+
CS(=O)(=O)c1ccc(CC(=O)N(Cc2ccccn2)c2nc3ccccc3s2)cc1,/,i
Cn1cccc(C(=O)NCC(O)(c2ccccc2)C2CC2)c1=O (configuration not stated),/,i
CC(C)Cn1c(SCC#N)nc2cc(C(=O)NC(C)C)ccc2c1=O,/,i
O=C(Nc1ccc2c(c1)CN(C(=O)c1ccco1)CC2)c1cnccn1,i,+
CCC(C)NC(=O)C(=O)Nc1c2c(nn1-c1cccc(C)c1)CS(=O)(=O)C2 (configuration not stated),i,i
O=c1nc(SCc2cccc([N+](=O)[O-])c2)c2c(n1CCCO)CCC2,i,i
CN1CCN(NC(=O)C(=O)Nc2ccc(F)c(Cl)c2)CC1,i,i
CC(C)N1CCC(CNS(=O)(=O)c2ccc(F)cc2)CC1,i,i
